# Most compounds without a hit are left out; they make up all but 2.4% or so of the library.
# ANO1 block – mouse TMEM16A channel inhibition, primary screen. Q8BHY3. HEK293 TMEM16A/YFP iodide influx fluorescence, ionomycin. normalized B-score (activity score, 25-100; higher = stronger inhibition) at 10 µM. 310,000 compounds, 1.2% hits. AID 588511;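 active = ratio plate-corrected score three or more library SD toward inhibition, starting fluorescence score within five deviations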;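 note: score derived from kinetic fluorescence span divided by baseline fluorescence per well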
# CHT PAM – human CHT allosteric activation. Q9GZV3. CHT-expressing cells, membrane potential dye, choline EC20; hits give high values; LV-AA mutant CHT in HEK293 cells. B-score at 10 µM. 310,000 compounds, 0.49% hits;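 active = initial fluorescence not abnormally high and integrated response B-score, plate-corrected, over 3 SD above library mean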
# Target sequence (Q9GZV3 whole entry, looked up): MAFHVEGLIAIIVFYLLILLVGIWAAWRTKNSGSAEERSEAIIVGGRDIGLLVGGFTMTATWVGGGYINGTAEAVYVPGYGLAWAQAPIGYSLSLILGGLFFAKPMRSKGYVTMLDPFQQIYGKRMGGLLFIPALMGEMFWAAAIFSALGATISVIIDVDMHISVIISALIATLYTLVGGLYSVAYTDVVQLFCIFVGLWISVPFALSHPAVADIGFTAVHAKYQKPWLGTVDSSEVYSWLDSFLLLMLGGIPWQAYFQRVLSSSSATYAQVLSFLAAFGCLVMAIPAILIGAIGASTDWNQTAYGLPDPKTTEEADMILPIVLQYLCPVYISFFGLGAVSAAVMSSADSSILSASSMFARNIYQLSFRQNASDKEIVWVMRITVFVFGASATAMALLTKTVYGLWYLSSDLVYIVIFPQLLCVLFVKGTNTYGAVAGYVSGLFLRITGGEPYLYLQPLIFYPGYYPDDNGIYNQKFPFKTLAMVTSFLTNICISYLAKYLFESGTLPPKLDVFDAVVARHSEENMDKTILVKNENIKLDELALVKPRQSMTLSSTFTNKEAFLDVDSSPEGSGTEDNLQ
# CHT inh – human CHT choline transport inhibition; B-score at 10 µM; 310,000 compounds, 0.86% hits; CHT-expressing cells, membrane potential dye, choline response; hits give low values;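 active = B-score over 3 SD under the library average, and starting fluorescence ratio not unusually high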;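 note: choline stimulus applied at its EC90 after an EC20 pre-addition; B-score computed on integrated fluorescence ratio after choline addition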
# TMEM16A act – mouse TMEM16A channel activation, primary screen; AID 623877; B-score at 10 µM; 340,000 compounds, 0.3% hits; Q8BHY3; HEK293 TMEM16A/YFP-H148Q/I152L, iodide quench fluorescence; hits give low values;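 active = fluorescence-ratio B-score plate-corrected deviation score at least 3 library SD below zero, with starting fluorescence score within 5 deviations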;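 note: channel opened by trigger with iodide after compound preincubation; score built on the fluorescence ratio of max minus min over baseline; more negative score means more quench and so TMEM16A activation or potentiation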
# TMEM16A reconf – reconfirmed blocker of mouse TMEM16A calcium-activated chloride channel; HEK293 TMEM16A/YFP-H148Q, iodide quench fluorescence; ionomycin added to raise cell calcium; inhibition, % at 10 µM; shares compounds with ANO1 block; 2,300 compounds, 39% hits;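 active = mean duplicate percent inhibition, scaled so buffer wells are 0 and the reference blocker 100, over three buffer SD above buffer mean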
# TMEM16A Ca cntr – alters calcium mobilization in TMEM16A HEK293 cells, counter-screen | shares compounds with ANO1 block | TMEM16A/YFP HEK293, Fluo4 calcium mobilization | calcium response (% of ionomycin), % at 10 µM | 2,300 compounds, 2% hits | AID 652231;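 active = duplicate-averaged calcium signal over 20% of the ionomycin maximum, relative to buffer baseline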;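 note: each well's signal is peak minus trough fluorescence divided by its pre-addition baseline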
# Parental YFP cnt – parental YFP-HEK293 iodide quench counter-screen activity | ionomycin | shares compounds with ANO1 block | YFP ratio F(max-min)/F0 at 10 µM | AID 652233 | 2,300 tested, under 10 active;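 active = yellow fluorescent protein signal ratio exceeding the buffer control mean by over 5 SD of those controls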;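 note: ratio is mean of duplicate wells from kinetic YFP trace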
# ClC-1 rat inh – rat ClC-1 inhibition, TMEM16A specificity screen; CHO ClC-1-YFP, iodide influx fluorescence quench; iodide control reads 0, buffer control 100; 2,300 tested, under 10 active; ratio percent, % at 10 µM; shares compounds with ANO1 block;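 active = duplicate-mean ratio percent above the mean of iodide-only control wells, which defines zero, plus 5 of their SD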;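 note: higher percent means stronger block of ClC-1 iodide influx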
# Numbers stand for hits; i = inactive; nt = no result given.
SMILES,ANO1 block,CHT PAM,CHT inh,TMEM16A act,TMEM16A reconf,TMEM16A Ca cntr,Parental YFP cnt,ClC-1 rat inh
Cc1ccc(NC(=O)CC2=NC(=O)C(CC(=O)Nc3ccccc3F)S2)cc1 (configuration not stated),i,i,i,i,i,i,i,i
CCc1ccc(C(=O)OCC(=O)c2c(N)n(CC(C)C)c(=O)n(C)c2=O)cc1,25,i,i,i,i,i,i,i
COc1ccc(COC(=O)c2ccc(Cl)c(S(=O)(=O)N3CC(C)OC(C)C3)c2)cc1 (configuration not stated),25,i,i,i,16%,i,i,i
Cc1ccc(S(=O)(=O)/N=C(/Nc2nc(C)cs2)c2ccccc2)cc1,nt,nt,nt,i,nt,nt,nt,nt
Fc1ccccc1N1CCN(c2nc3ccccc3n3nnnc23)CC1,i,i,i,i,i,i,i,i
COc1ccc(Br)cc1S(=O)(=O)N(CC(=O)N1CCOCC1)c1ccccc1,i,i,i,i,nt,nt,nt,nt
CC(OC(=O)c1cc(Br)ccc1O)C(=O)Nc1ccc(S(=O)(=O)N2CCCC2)cc1 (configuration not stated),100,i,i,i,62%,i,i,i
CC(=O)c1sc(NC(=O)C2(F)C(F)(F)C(F)(F)C(F)(F)C(F)(F)C2(F)F)nc1C,100,i,i,i,43.0%,i,i,i
O=C(COc1ccc(Cl)cc1)Nc1ccc(Cc2ccncc2)cc1,25,i,i,i,17.0%,i,i,i
COc1ccc(C(CNC(=O)c2ccc3c(c2)OCCO3)N(C)C)cc1 (configuration not stated),i,i,i,i,nt,nt,nt,nt
Cc1cccc2sc(NC(=O)CN(C)S(=O)(=O)c3ccc(Br)s3)nc12,100,i,i,i,i,i,i,i
Cc1nc(C)c(-c2csc(Nc3ccc(F)cc3)n2)s1,25,i,i,i,21%,i,i,i
Cc1ccc(C)c(NC(=O)c2ccccc2NC(=O)C2CCCO2)c1 (configuration not stated),i,i,i,i,nt,nt,nt,nt
COc1cc(/C=C2/C(=N)N3C(=NC2=O)SN=C3S(C)(=O)=O)ccc1OS(=O)(=O)c1ccc(C)cc1,i,i,i,i,nt,nt,nt,nt
CN(C)S(=O)(=O)c1cccc(COC(=O)c2cccnc2Cl)c1,25,i,i,i,i,i,i,i
COc1ccc(NC(=O)c2ccc(NS(=O)(=O)c3cccc4cccnc34)cc2)cc1,i,i,i,i,nt,nt,nt,nt
Cc1ccc2[nH]c3c(c2c1)CN(C)CC3,i,i,i,i,nt,nt,nt,nt
O=C(Nc1ccc(Br)cc1)c1ccc(F)c(S(=O)(=O)N2CCN(c3ccccn3)CC2)c1,25,i,i,i,i,i,i,i
COc1cc(C(C)=O)ccc1COc1ccc(C(=O)O)cc1OC,i,i,i,i,nt,nt,nt,nt
O=C(C1CCC1)N1CCN(S(=O)(=O)c2cccc(F)c2)CC1,i,i,i,i,nt,nt,nt,nt
CN(C)S(=O)(=O)c1ccc(N2CCCC2)c(C(=O)Nc2nc3c(ccc4ccccc43)s2)c1,i,i,i,i,i,i,i,i
CC(=O)Nc1ccc(OC(F)(F)C(F)C(F)(F)F)c(NC(C)=O)c1 (configuration not stated),100,i,i,i,i,i,i,i
CNc1snc(C)c1C(=O)OC(C)C(=O)Nc1ccc(F)cc1 (configuration not stated),nt,nt,nt,i,nt,nt,nt,nt
O=CN1CCN(C(=O)COc2ccc(Cl)cc2Br)CC1,i,i,i,i,nt,nt,nt,nt
CC(C)n1nnnc1-c1cccc(Cl)c1,i,i,i,i,i,i,i,i
SMILES,ANO1 block,CHT PAM,CHT inh,TMEM16A act,TMEM16A reconf,TMEM16A Ca cntr,Parental YFP cnt,ClC-1 rat inh
C=CCn1c(SCC(=O)NC(C)(C)C)nnc1-c1ccccc1O,100,i,i,i,i,i,i,i
Cc1ccccc1COc1ccc2oc(C)c(C(=O)O)c2c1,i,i,i,i,nt,nt,nt,nt
CC(C)N(Cc1cc2ccccc2[nH]c1=O)C(=O)c1ccco1,i,i,i,i,nt,nt,nt,nt
N#CC1=C(N)Oc2c(ccc3cccnc23)C1c1cccnc1 (configuration not stated),i,i,i,i,nt,nt,nt,nt
OCC[C@@H]1C[C@H](O)[C@@H](O)[C@]2(CCc3ccccc3O2)O1,25,i,i,i,i,i,i,i
C(=C\c1ccccc1)/CN1CCN(c2ncnc3c2oc2ccccc23)CC1,100,i,i,i,33.5%,i,i,i
Cc1ccccc1NC(=O)NNC(=O)COc1ccc2ccccc2c1,i,i,i,i,nt,nt,nt,nt
COC(=O)c1ccccc1NC(=O)CC(NCc1ccccc1)C(=O)O (configuration not stated),i,i,i,nt,nt,nt,nt,nt
O=C(COC(=O)C1(c2ccc(F)cc2)CCCC1)Nc1ncc(C(F)(F)F)cc1Cl,100,i,i,i,55%,i,i,i
CCN(CC)S(=O)(=O)c1ccc(-c2nnc(SCC(=O)Nc3cc(OC)cc(OC)c3)o2)cc1,100,i,i,i,i,i,i,i
CSc1sc(C(=O)N(C)C)cc1S(=O)(=O)C(C)C,i,i,i,i,nt,nt,nt,nt
COc1ccc2cc(C(=O)NCCO)sc(=O)c2c1OC,25,i,i,i,i,i,i,i
COc1cc(Nc2nc3ccccc3n3nnnc23)cc(OC)c1OC,i,i,i,i,i,i,i,i
O=C(Nc1nnc(C2CC2)s1)c1ccc(Cl)c(S(=O)(=O)N2CCc3ccccc3C2)c1,100,i,i,i,26.5%,i,i,i
CCC1CN(C(=O)N2CCC(C(=O)Nc3ccccc3OC)CC2)c2ccccc2O1 (configuration not stated),i,i,i,i,nt,nt,nt,nt
COc1ccc(C(=O)NNC(=O)CCc2nc3ccccc3c(=O)[nH]2)cc1,nt,nt,nt,i,nt,nt,nt,nt
CCCN(CC1CC1)C(=O)COC(=O)c1ccc(CNS(=O)(=O)c2ccc(F)c(Cl)c2)cc1,i,i,i,i,nt,nt,nt,nt
O=C(Nc1nc(-c2cc(Cl)sc2Cl)cs1)c1ccc(Br)s1,25,i,i,i,i,i,i,i
O=C(Nc1ccc(Cl)c(Cl)c1)Nc1ccccc1O,100,i,i,i,22%,i,i,i
CCOC(=O)c1cc2ccccc2n1CCN(CC)CC,25,i,i,i,i,i,i,i
CCOC(=O)c1ccc(NC(=O)CCc2nc(-c3ccccc3Cl)no2)cc1,100,i,i,i,38.5%,i,i,i
Cc1nn(C)c(Cl)c1NC(=O)OCc1ccc(Cl)cc1Cl,25,i,i,i,i,i,i,i
CCCCCCCCCCCCCCCC[N+](C)(C)CC,i,i,i,i,nt,nt,nt,nt

# Bioassay records: PubChem BioAssay, Johns Hopkins Ion Channel Center
